{"source": "paper PMC4336329", "about": "(PLoS ONE, 2015)", "note": "Hit rate of the full screen: of about 310,000 compounds, about 14,000 (4.5%) showed an effect of 50% or more. The effect is printed as a negative number. Shown is part of a subset that was picked to be rich in strong results.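 Also: peak tail current of the secondary pulse compared with the same well before compound.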", "data": [{"target": "human ether-à-go-go-related gene (hERG) potassium channel (human, UniProt Q12809)", "sequence (Q12809 whole entry, looked up)": "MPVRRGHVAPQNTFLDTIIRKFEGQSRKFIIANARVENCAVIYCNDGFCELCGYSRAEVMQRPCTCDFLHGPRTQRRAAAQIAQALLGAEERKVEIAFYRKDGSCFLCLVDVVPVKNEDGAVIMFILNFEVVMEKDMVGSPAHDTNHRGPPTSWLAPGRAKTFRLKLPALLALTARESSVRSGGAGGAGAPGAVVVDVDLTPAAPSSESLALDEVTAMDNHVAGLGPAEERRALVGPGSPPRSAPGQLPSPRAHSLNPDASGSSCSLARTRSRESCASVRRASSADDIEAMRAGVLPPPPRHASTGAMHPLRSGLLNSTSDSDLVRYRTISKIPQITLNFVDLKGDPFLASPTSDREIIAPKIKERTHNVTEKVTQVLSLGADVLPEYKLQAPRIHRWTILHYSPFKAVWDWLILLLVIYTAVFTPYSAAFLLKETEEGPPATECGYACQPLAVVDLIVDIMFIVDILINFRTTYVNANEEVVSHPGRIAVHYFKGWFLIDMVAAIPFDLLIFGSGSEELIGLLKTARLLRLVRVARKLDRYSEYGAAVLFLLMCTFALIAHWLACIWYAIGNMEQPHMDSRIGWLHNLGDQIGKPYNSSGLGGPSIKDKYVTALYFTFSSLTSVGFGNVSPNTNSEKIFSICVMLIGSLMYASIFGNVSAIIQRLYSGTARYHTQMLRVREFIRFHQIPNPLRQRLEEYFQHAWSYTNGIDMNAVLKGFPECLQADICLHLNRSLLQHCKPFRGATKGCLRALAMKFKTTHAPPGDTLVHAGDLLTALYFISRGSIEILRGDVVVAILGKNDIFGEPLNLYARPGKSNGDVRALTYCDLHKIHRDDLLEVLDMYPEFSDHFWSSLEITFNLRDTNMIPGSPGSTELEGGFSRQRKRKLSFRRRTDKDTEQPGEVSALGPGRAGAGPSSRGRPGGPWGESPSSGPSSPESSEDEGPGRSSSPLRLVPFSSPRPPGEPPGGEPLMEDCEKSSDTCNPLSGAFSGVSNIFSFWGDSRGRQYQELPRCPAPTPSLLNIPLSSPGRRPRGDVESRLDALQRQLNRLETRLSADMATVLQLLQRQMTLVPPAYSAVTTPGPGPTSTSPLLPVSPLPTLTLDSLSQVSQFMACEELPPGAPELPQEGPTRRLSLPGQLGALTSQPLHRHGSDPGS", "assay": "primary screen, population patch clamp on CHO cells stably expressing hERG; higher = less effect of the substance", "units": {"hERG current change (%, negative = inhibition) at 10uM": "%"}, "values": [{"smiles": "CCN(CC)c1ncc(C#N)c(N)n1", "hERG current change (%, negative = inhibition) at 10uM": 8.37}, {"smiles": "COc1cc(NC(=O)CSc2nc(=O)n(CCCN3CCOCC3)c3c2CCC3)cc(OC)c1", "hERG current change (%, negative = inhibition) at 10uM": -34.9}, {"smiles": "Cc1ccc(CSC2=NCCN2C(=O)c2ccc([N+](=O)[O-])cc2)cc1", "hERG current change (%, negative = inhibition) at 10uM": -42.9}, {"smiles": "Br.NC1(N)OC(CN2C(=O)c3ccccc3C2=O)CS1", "note": "(stereo not drawn)", "hERG current change (%, negative = inhibition) at 10uM": -5.75}, {"smiles": "CCC(c1nnnn1C(C)(C)C)N1CCN(Cc2ccccc2OC)CC1.Cl", "note": "(stereo not drawn)", "hERG current change (%, negative = inhibition) at 10uM": -19.2}, {"smiles": "CCOc1ccc(CN2CCN(Cc3cn(CC)nc3C)CC2CCO)cc1", "note": "(stereo not drawn)", "hERG current change (%, negative = inhibition) at 10uM": -62}, {"smiles": "CN(CCC#N)C(=O)COC(=O)c1ccc(Cl)c(S(N)(=O)=O)c1", "hERG current change (%, negative = inhibition) at 10uM": 21.8}, {"smiles": "CC(C)c1ccc(OCCCCN2CCCCC2)cc1.O=C(O)C(=O)O", "hERG current change (%, negative = inhibition) at 10uM": -58.8}, {"smiles": "COc1ccc(/C=N/N=C/c2ccc(OC)cc2)cc1", "hERG current change (%, negative = inhibition) at 10uM": 14}, {"smiles": "CC(NC(=O)C12CC3CC(C1)CC(n1cncn1)(C3)C2)C12CC3CC(CC(C3)C1)C2", "note": "(stereo not drawn)", "hERG current change (%, negative = inhibition) at 10uM": -61.9}, {"smiles": "CCCCN1C[C@H](Cc2ccccc2)[C@@H](CC(=O)NCc2ccc(OC)cc2)C1=O", "hERG current change (%, negative = inhibition) at 10uM": -61.8}, {"smiles": "CCC(NC(=O)c1ccccc1NC(=O)c1ccco1)C(=O)NNC(=O)c1ccncc1", "note": "(stereo not drawn)", "hERG current change (%, negative = inhibition) at 10uM": 8.86}, {"smiles": "CCOC(=O)c1nc(C)nc(Sc2n[nH]c(-c3cc(C(F)(F)F)cc(C(F)(F)F)c3)n2)c1C", "hERG current change (%, negative = inhibition) at 10uM": -19.5}, {"smiles": "O=C1c2ccccc2C(=O)c2c1cccc2N1CCOCC1", "hERG current change (%, negative = inhibition) at 10uM": -30.4}, {"smiles": "COc1ccc(C)cc1NC(=O)c1cccc(-c2ccc(OC(C)=O)cc2)c1", "hERG current change (%, negative = inhibition) at 10uM": 28.5}, {"smiles": "O.c1ccc2c(CN3CCN(C4CCCCC4)CC3)c[nH]c2c1", "hERG current change (%, negative = inhibition) at 10uM": -18.2}, {"smiles": "COCCN(C(=O)CCC(=O)Nc1nccs1)C(C(=O)NC(C)(C)C)c1ccc(F)cc1", "note": "(stereo not drawn)", "hERG current change (%, negative = inhibition) at 10uM": -1.98}, {"smiles": "O=C(Nc1cccc(Cl)c1N1CCCC1)c1ccc(Br)o1", "hERG current change (%, negative = inhibition) at 10uM": -5.58}, {"smiles": "CCn1c(SCC(=O)N/N=C/C=C/c2ccccc2[N+](=O)[O-])nnc1-c1ccc(Cl)cc1", "hERG current change (%, negative = inhibition) at 10uM": -15.6}, {"smiles": "O=C(OC1CCCCC1=O)c1ccc(S(=O)(=O)Nc2ccccc2)cc1", "note": "(stereo not drawn)", "hERG current change (%, negative = inhibition) at 10uM": 0.644}, {"smiles": "CCCOc1ccc(N2C(=O)CC(NCc3cccs3)C2=O)cc1", "note": "(stereo not drawn)", "hERG current change (%, negative = inhibition) at 10uM": -18.6}, {"smiles": "CCCn1c2ccccc2c2cnn(CC(=O)NCCCN3C(C)CCCC3C)c(=O)c21", "note": "(stereo not drawn)", "hERG current change (%, negative = inhibition) at 10uM": -41.8}, {"smiles": "O=Cc1cc([N+](=O)[O-])ccc1N1CCOCC1", "hERG current change (%, negative = inhibition) at 10uM": -19.3}, {"smiles": "O=C(Nc1ccc(OC(F)F)cc1)c1cc(S(=O)(=O)N2CCCCC2)ccc1N1CCOCC1", "hERG current change (%, negative = inhibition) at 10uM": -65.8}, {"smiles": "CCOC(=O)CSc1nnc(CNc2ccc(Cl)cc2)n1Cc1ccccc1", "hERG current change (%, negative = inhibition) at 10uM": -21.8}, {"smiles": "O=C(Nc1cccnc1Cl)c1cc([N+](=O)[O-])ccc1Cl", "hERG current change (%, negative = inhibition) at 10uM": 9.09}, {"smiles": "CCOCCCn1cnc2c(c1=O)c1nc3ccccc3nc1n2-c1ccccc1", "hERG current change (%, negative = inhibition) at 10uM": -30.6}, {"smiles": "CN(C)CCCO/N=C(\\c1ccccc1)c1ccncc1.O=C([O-])C(=O)[O-]", "hERG current change (%, negative = inhibition) at 10uM": 5.25}, {"smiles": "CCN(CC)c1ccc(C2C(C(C)=O)C(=O)CC(C)(O)C2C(C)=O)cc1", "note": "(stereo not drawn)", "hERG current change (%, negative = inhibition) at 10uM": -13.4}, {"smiles": "COc1ccc(C2=CC(c3c(C)nn(-c4ccccc4)c3Cl)n3nnnc3N2)cc1OC", "note": "(stereo not drawn)", "hERG current change (%, negative = inhibition) at 10uM": 11.4}, {"smiles": "Cc1ccc(S(=O)(=O)CC(=O)N(CCCN(C)C)c2nc3ccc(C)cc3s2)cc1.Cl", "hERG current change (%, negative = inhibition) at 10uM": -43.9}, {"smiles": "COc1ccccc1CNC(=O)c1cccc2c1C(=O)N(Cc1cccnc1)C2", "hERG current change (%, negative = inhibition) at 10uM": -70.1}, {"smiles": "COC(=O)c1ccccc1NC(=S)N(Cc1ccc2c(c1)OCO2)Cc1cc2ccc(C)cc2[nH]c1=O", "hERG current change (%, negative = inhibition) at 10uM": 15.1}, {"smiles": "CC(=O)N(Cc1cc2c(C)cc(C)cc2[nH]c1=O)C1CCCCC1", "hERG current change (%, negative = inhibition) at 10uM": 8.13}, {"smiles": "Cc1ccc(NC(=O)c2nc(S(=O)(=O)Cc3ccccc3C)ncc2Cl)cc1C", "hERG current change (%, negative = inhibition) at 10uM": 2.81}, {"smiles": "O=C(O)CSc1ncccc1C(=O)O", "hERG current change (%, negative = inhibition) at 10uM": -53.7}, {"smiles": "CC12CCC(C(=O)NNC(=O)c3ccc(F)cc3)(OC1=O)C2(C)C", "note": "(stereo not drawn)", "hERG current change (%, negative = inhibition) at 10uM": 24.6}, {"smiles": "CC1CC(C)CN(C(=O)Nc2ccccc2F)C1", "note": "(stereo not drawn)", "hERG current change (%, negative = inhibition) at 10uM": 22.9}, {"smiles": "COc1ccccc1NC(=O)c1cc(=O)[nH]c2ccccc12", "hERG current change (%, negative = inhibition) at 10uM": 33.4}, {"smiles": "O=C(NCCCN1CCOCC1)c1cccc(S(=O)(=O)N2CCc3ccccc3C2)c1", "hERG current change (%, negative = inhibition) at 10uM": -17}, {"smiles": "CCC(=O)c1ccc(OCC(=O)OCC(=O)N2CCc3ccccc3C2)cc1", "hERG current change (%, negative = inhibition) at 10uM": -24.8}, {"smiles": "COc1ccc2[nH]c(=O)c(CN(CCO)S(=O)(=O)c3ccc(C)cc3)cc2c1", "hERG current change (%, negative = inhibition) at 10uM": -9.52}]}]}
